The target of experiment [1] is DNA repair nuclease/redox regulator APEX1 (Homo sapiens) (UniProt P27695). The experiment is described as follows: qHTS Validation Assay for Inhibitors of the Human Apurinic/apyrimidinic Endonuclease 1 (APE1) (AID 1705;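 further: TAMRA fluorescence gain over two minutes as APE1 cuts a quenched THF abasic duplex; on the % scale 0 is the no-effect control and ±100 the full control effect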). The note with it: purified APE1 endonuclease activity, fluorescence, titration; series mostly up to 57.1 µM. The method, boiled down: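 Read-out: TAMRA fluorescence (525 nm ex, 598 nm em) from cleavage of a quenched THF abasic-site duplex, 50 nM final; activity taken as intensity change between third and first of three reads 60 s apart.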

Experiment [2] in a line: Counterscreen for APE1 Inhibitors: Fluorescent Dye Displacement Validation Assay (AID 1707).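 Further: plate controls were ThO with dsDNA and no compound for no effect and ThO without dsDNA for full effect.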 The note with it: fluorescent dye displacement from DNA; series mostly up to 57.1 µM. The method, boiled down: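 Assay buffer: Tris-HCl pH7.5 with 50mM NaCl, 2 mM MgCl2, 0.01% Tween-20. Dye 250 nM, duplex 50 nM final. Readout: decrease in ThO endpoint fluorescence, 480 nm excitation, 540 nm emission.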

The target of experiment [3] is Endonuclease 4 (Escherichia coli (strain K12)) (UniProt P0A6C1). Description: Counterscreen for APE1 Inhibitors: qHTS Validation Assay for Inhibitors of Endonuclease IV (AID 1708). Further: on the % scale 0 is the no-effect control and ±100 the full control effect. The note with it: E. coli endonuclease IV, DNA cleavage fluorescence; series mostly up to 57.1 µM. In short, it runs like this:
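2 nM enzyme was preincubated with compounds for 15 min at room temperature in 50 mM Tris-HCl pH 7.5, 50 mM NaCl, 2 mM MgCl2, 1 mM DTT, 0.01% Tween-20. 50 nM THF-abasic TAMRA/BHQ-2 duplex substrate started the reaction.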

A short description of experiment [4]: qHTS for differential inhibitors of proliferation of Plasmodium falciparum line 7G8 (AID 1815).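 Further: parasite growth measured after three days of incubation.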 Further: potency means the concentration at half of the fitted maximal effect.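 On activity change, negative = inhibition: plate controls were vehicle wells for no effect and reference inhibitor wells for full effect.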 The note with it: Plasmodium falciparum 7G8 proliferation inhibition; series mostly up to 28.7 µM.
The nature of experiment [5]: qHTS for differential inhibitors of proliferation of Plasmodium falciparum line GB4 (AID 1816).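 Further: parasite growth measured after 72 h incubation.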 Further: potency means the concentration at half of the fitted maximal effect.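 On activity change, negative = inhibition: 0% = vehicle DMSO and -100% = reference inhibitor.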 The note with it: Potency: Plasmodium falciparum GB4 proliferation inhibition; series mostly up to 28.7 µM.
A short description of experiment [6]: qHTS for differential inhibitors of proliferation of Plasmodium falciparum line 3D7 (AID 1876). Further: potency means the concentration at half of the fitted maximal effect. Conditions: P. falciparum 3D7 proliferation inhibition; series mostly up to 28.7 µM.
A short description of experiment [7]: qHTS for differential inhibitors of proliferation of Plasmodium falciparum line D10 (AID 1877).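 Further: parasites grown with compound for 72 h before DNA staining.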 Further: potency means the concentration at half of the fitted maximal effect.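 On activity change, negative = inhibition: plate controls were vehicle wells for no effect and reference inhibitor wells for full effect.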 The note with it: series mostly up to 28.7 µM.
A short description of experiment [8]: qHTS for differential inhibitors of proliferation of Plasmodium falciparum line Dd2 (AID 1882). Further: nearly all actives have a fitted effect of over 65% in size. Further: potency means the concentration at half of the fitted maximal effect.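 On activity change, negative = inhibition: compound exposure of 72 h on infected erythrocytes; plate controls were DMSO vehicle for no effect and 0.29 µM artemisinin for full effect.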 The note with it: Potency: Plasmodium falciparum Dd2 proliferation inhibition; series mostly up to 28.7 µM. The method, boiled down:
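SYBR Green I DNA fluorescence read-out, ex 485/em 535 nm. Signals were normalized to 0.29 uM artemisinin and DMSO wells, then corrected using vehicle-only plates flanking each stack. Parasite growth ran 72 h in erythrocytes before lysis.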

Experiment [9] in a line: qHTS for differential inhibitors of proliferation of Plasmodium falciparum line W2 (AID 1883).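 Further: parasites grown with compound for 72 h before lysis and staining.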 Further: potency means the concentration at half of the fitted maximal effect.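 On activity change, negative = inhibition: 0% = vehicle wells and -100% = control inhibitor wells.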 The note with it: Potency: Plasmodium falciparum W2 proliferation inhibition; series mostly up to 28.7 µM.
Experiment [10] can be described thus: qHTS for differential inhibitors of proliferation of Plasmodium falciparum line HB3 (AID 1886).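 Further: parasites grown with compound for 72 h before SYBR Green readout.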 Further: potency means the concentration at half of the fitted maximal effect.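 On activity change, negative = inhibition: plate controls were vehicle for no effect and reference inhibitor for full effect.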 The note with it: Potency: Plasmodium falciparum HB3 proliferation inhibition; series mostly up to 28.7 µM.
Experiment [11] concerns the target ATP-dependent DNA helicase Q1 (Homo sapiens) (UniProt P46063). The experiment is described as follows: qHTS Validation Assay for Inhibitors of RecQ-Like Dna Helicase 1 (RECQ1) (AID 2353).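 Further: plate controls were DMSO vehicle for no effect and enzyme-free control for full effect.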 The note with it: recombinant RECQ1 helicase DNA unwinding assay; series mostly up to 25.6 µM. In short, it runs like this: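 50 nM RECQ1T1 preincubated 15 min with compound in Tris pH 8.0 buffer with MgCl2, DTT, Tween-20 and 2.5 ug/ml poly(dI-dC); started with 200 nM TAMRA/BHQ-2 forked duplex and 2 mM ATP. Unwinding read as fluorescence (525/598 nm), two reads 2 h apart.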

The target in experiment [12] is RecQ-like DNA helicase BLM (Homo sapiens) (UniProt P54132). The experiment is described as follows: qHTS Validation Assay for Inhibitors of Bloom's syndrome helicase (BLM) (AID 2364).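 Further: plate controls were DMSO vehicle for no effect and enzyme-free control for full effect.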 Conditions: BLM helicase DNA unwinding, fluorescence, in vitro; series mostly up to 57.1 µM. The method, boiled down:
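BLM 50 nM in 25 mM Tris-HCl pH 8.0, 5 mM NaCl, 2 mM MgCl2, 1 mM DTT, 0.01% Tween-20, 2.5 ug/ml poly(dI-dC); 15 min cpd preinc, RT. Start: 200 nM forked DNA + 2 mM ATP (final). TAMRA read, 2 reads 2 h apart.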

Experiment [13] addresses Ferritin light chain (Equus caballus) (UniProt P02791). Description: qHTS Validation Assay for Identification of Novel General Anesthetics (AID 2323). Further: on the % scale 0 is the no-effect control and ±100 the full control effect. Conditions: horse apoferritin, anesthetic-site fluorescent probe displacement; series mostly up to 76.9 µM. In short, it runs like this: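 10 uM horse-spleen apoferritin + 1-AMA (50% saturated, PBS); cpd pin-transferred, 10 min RT. Ex 380/Em 535 nm endpoint. Activity normalized between free 1-AMA and 1-AMA/apoferritin; 4-parameter Hill fit of concentration-response.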

The nature of experiment [14]: Cytometric Cell-Based qHTS for Inhibitors of the mTORC1 Signaling Pathway in MEF (Tsc2-/-, p53-/-) Cells (AID 2660).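 Further: percent of cells above a phospho-rpS6 to PI ratio cutoff in each well; plate controls were DMSO for no effect and rapamycin for full effect.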 Conditions: mTORC1 pathway cytometry; series mostly up to 38.3 µM. The method, boiled down:
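Cells are plated, treated with compound for 24 hrs at 37 degree Celsius, then fixed, blocked and immunostained for phospho-rpS6 Ser235/236. Propidium iodide counterstain follows. Per-well % positive cells is derived from the PI-normalized phospho-S6 signal.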

Experiment [15] can be described thus: High Content Imaging Cell-Based qHTS for Inhibitors of the mTORC1 Signaling Pathway in MEF (Tsc2-/-, p53-/-) Cells (AID 2666).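 Further: percent of cells scored positive for phospho-rpS6 Ser235/236 immunostaining by imaging.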 Conditions: series mostly up to 38.3 µM. In short, it runs like this:
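Read-out: % positive cells per well, with thresholds from highest- and lowest-signal wells, based on phospho-rpS6 (Ser235/236) intensity normalized to Hoechst nuclear stain. Cells: Tsc2-/-, p53-/- MEFs carrying empty vector; compound 24 hrs, 37 degree Celsius.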

The nature of experiment [16]: qHTS Assay for Modulators of Human Peripheral Myelin Protein 22 (PMP22) Expression/Activity (AID 1967; active means well fitted curve in the direction sought with a large enough effect in the signal ratio; the % refers to the signal ratio;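 further: 0% = untreated cells and 100% end not stated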). The note with it: Cell-based PMP22 reporter, dual-color luciferase ratio, mouse Pmp22 promoter in mouse Schwann cells; series mostly up to 115 µM. In short, it runs like this: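 Mouse MSC80 Schwann line, Pmp22 promoter–CBG68 reporter, EF-alpha–CBR internal control. 24h compound exposure, 37 °C/5% CO2, DMEM + 10% FBS. Readout: corrected green/red luminescence ratio, normalized to untreated cells; concentration-response curves fitted and classified.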

The nature of experiment [17]: qHTS Assay for Lipid Storage Modulators (AID 1519; calls by dose curve; on activity change, negative = inhibition: on the % scale 0 is the no-effect control and ±100 the full control effect). Conditions: Drosophila S3 cells, BODIPY lipid droplet/cell ratio, laser cytometry, cells loaded with oleic acid; for activity change, negative = inhibition: at 57.5 µM (top of the series). In short, it runs like this: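 Cells seeded at 5,000 per well were treated with compounds over a concentration series and loaded with oleic acid (400 uM, as added). Lipid droplet fluorescence (488 nm excitation, 500-530 nm channel) was read by laser-scanning cytometry and normalized to 20 uM Triacsin C.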

[18] abbreviates: measured here: cell count channel max response.
[19] abbreviates: measured here: lipid channel max response.

Records with an inconclusive call do not appear. Calls of active or inactive are those of the source. Unless noted, the call rests on the fitted dose curve; in most records, active means well fitted curve in the direction sought with a large enough effect; inconclusive means small, poorly fitted or top-dose-only effect, or another doubt; inactive means no such curve, though single readings can be large; an effect the other way counts as inactive or inconclusive.

Sequence of Ferritin light chain (Equus caballus) (P02791 2-175 limits assumed): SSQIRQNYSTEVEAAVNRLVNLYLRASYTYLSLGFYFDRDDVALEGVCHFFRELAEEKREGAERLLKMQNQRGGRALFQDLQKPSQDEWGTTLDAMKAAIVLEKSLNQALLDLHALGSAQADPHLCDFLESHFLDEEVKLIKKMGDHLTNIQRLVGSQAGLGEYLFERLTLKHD
Sequence of DNA repair nuclease/redox regulator APEX1 (Homo sapiens) (P27695 whole entry, looked up): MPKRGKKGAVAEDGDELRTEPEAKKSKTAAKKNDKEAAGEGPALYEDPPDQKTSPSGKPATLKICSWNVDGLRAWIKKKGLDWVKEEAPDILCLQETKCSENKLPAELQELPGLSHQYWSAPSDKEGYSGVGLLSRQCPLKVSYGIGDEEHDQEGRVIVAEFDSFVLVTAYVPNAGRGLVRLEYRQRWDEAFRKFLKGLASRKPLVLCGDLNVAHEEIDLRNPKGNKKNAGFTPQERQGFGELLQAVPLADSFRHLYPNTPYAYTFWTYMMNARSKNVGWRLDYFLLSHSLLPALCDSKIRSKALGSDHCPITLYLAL
Sequence of RecQ-like DNA helicase BLM (Homo sapiens) (P54132 whole entry, looked up): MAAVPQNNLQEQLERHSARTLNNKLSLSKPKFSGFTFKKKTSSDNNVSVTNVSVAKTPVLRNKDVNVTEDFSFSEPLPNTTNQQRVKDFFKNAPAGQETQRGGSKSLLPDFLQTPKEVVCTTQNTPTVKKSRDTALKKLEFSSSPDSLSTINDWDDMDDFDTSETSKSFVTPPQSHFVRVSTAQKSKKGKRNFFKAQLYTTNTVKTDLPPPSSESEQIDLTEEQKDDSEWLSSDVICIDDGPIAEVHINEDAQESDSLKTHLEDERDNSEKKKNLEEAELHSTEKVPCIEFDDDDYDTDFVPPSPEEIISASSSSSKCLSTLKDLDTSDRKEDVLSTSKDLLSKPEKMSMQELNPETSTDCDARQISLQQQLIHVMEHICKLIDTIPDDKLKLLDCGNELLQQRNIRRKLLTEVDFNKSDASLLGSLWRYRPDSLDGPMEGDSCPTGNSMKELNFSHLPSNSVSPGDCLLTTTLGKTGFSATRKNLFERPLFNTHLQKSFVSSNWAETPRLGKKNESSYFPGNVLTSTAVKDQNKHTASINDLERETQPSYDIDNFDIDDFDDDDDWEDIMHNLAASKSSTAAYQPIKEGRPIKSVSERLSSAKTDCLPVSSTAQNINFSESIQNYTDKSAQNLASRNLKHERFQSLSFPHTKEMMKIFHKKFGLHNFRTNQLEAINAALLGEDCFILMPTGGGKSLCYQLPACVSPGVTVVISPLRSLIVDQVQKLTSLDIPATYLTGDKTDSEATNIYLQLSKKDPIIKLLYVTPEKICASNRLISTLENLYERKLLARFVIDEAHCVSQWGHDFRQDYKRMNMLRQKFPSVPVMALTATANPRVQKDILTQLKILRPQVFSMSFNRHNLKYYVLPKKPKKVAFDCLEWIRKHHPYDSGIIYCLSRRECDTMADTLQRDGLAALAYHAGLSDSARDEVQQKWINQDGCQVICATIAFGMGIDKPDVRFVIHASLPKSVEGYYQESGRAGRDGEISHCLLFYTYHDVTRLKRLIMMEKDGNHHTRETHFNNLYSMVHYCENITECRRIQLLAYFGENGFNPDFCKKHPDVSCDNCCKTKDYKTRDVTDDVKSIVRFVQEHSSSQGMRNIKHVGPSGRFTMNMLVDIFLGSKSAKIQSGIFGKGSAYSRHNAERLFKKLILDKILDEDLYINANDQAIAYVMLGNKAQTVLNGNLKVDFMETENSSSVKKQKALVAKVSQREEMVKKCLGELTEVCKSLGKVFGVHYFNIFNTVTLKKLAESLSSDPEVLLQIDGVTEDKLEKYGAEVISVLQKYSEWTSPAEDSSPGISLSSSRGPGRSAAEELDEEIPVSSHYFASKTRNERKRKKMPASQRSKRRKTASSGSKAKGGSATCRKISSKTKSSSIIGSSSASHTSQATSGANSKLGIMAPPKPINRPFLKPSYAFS
Sequence of ATP-dependent DNA helicase Q1 (Homo sapiens) (P46063 whole entry, looked up): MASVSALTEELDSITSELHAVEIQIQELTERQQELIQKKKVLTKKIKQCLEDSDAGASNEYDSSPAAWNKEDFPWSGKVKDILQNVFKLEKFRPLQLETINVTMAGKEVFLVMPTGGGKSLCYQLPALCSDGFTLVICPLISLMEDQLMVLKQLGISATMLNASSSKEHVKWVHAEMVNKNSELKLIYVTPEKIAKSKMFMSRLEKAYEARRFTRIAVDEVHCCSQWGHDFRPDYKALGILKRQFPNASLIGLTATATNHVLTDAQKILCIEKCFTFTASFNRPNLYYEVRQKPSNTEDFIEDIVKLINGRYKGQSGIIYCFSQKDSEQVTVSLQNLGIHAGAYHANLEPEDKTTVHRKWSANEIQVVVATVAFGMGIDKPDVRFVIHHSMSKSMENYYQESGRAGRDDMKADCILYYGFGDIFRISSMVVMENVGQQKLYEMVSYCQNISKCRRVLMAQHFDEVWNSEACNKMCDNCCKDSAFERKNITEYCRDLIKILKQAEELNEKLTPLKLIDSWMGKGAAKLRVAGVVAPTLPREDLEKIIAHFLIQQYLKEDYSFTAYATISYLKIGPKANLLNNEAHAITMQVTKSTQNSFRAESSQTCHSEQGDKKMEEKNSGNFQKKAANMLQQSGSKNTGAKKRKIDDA

As for `C=CCN1CC[C@]23c4c5ccc(O)c4O[C@@H]2/C(=N/N=C2\CC[C@@]4(O)C6Cc7ccc(O)c8c7[C@@]4(CCN6CC=C)[C@@H]2O8)CC[C@@]3(O)C1C5`, the Potency result in [1], in experiment [2], in experiment [3], in [11] and in [12] was “inactive” in each case. For the same compound, the Potency is 2.51 µM (active) in experiment [4]; 3.16 µM (active) in [5]; 2.24 µM (active) in [6]; 2.82 µM (active) in experiment [7]; 8.91 µM (active) in experiment [8]; 2.51 µM (active) in [9]. Further, the Potency in experiment [10] is 2.82 µM (active).
With `NCCCP(=O)(O)O`, the Potency entry in [1], in experiment [2], in experiment [3], in [4], in experiment [5] and in experiment [6] was “inactive” in each case. Moreover, the Potency entry in [7], in experiment [8], in [9], in experiment [10], in experiment [11] and in [14] was “inactive” in each case. Further, the Potency result in [15] is “inactive”. Further, the compound was called inactive in experiment [13].
In the case of `CCCN1CCCC2Cc3[nH]ncc3CC21` (stereo not given), the Potency result in experiment [1], in experiment [2], in [3], in [4], in [5] and in [6] was “inactive” each time. For the same compound, the Potency entry in experiment [7], in experiment [8], in experiment [10] and in experiment [11] was “inactive” in each case. Moreover, the result in experiment [16] and in [13] was inactive.
Take `C[N+](C)(C)CC#CCN1CCCC1=O`: the activity change, negative = inhibition in experiment [17] is 1.94% (inactive). In addition, the max response worked out at 5.23% in [17] (setting [18]) and 8.27% in experiment [17] (setting [19]). Further, the Potency entry in experiment [2], in experiment [5], in experiment [6], in experiment [7], in experiment [8] and in experiment [10] was “inactive” in each case. Also, the Potency result in [11], in experiment [12], in experiment [14] and in [15] was “inactive” each time. In addition, in experiment [13], the compound was classed as inactive.
For the compound `N#CC(C#N)=Cc1cc(O)c(O)c(O)c1`, the Potency result in experiment [1], in experiment [2], in experiment [3] and in [11] was “inactive” in each case. In addition, the Potency in experiment [4] was 6.31 µM (active); in experiment [5], 10 µM (active); in experiment [6], 12.6 µM (active); in experiment [7] it was 12.6 µM (active); in experiment [9] it was 7.94 µM (active); in experiment [10] it was 11.2 µM (active). For the same compound, the outcome in experiment [13] was inactive.
For `COc1ccc2[nH]cc(CCN)c2c1`, the Potency result in experiment [1], in [2], in experiment [3], in [4], in experiment [5] and in experiment [6] was “inactive” in each case. In addition, the Potency result in experiment [7], in experiment [8], in experiment [9], in experiment [10], in experiment [11] and in experiment [14] was “inactive” each time. For the same compound, the Potency entry in [15] is “inactive”. For the same compound, in experiment [13], the result was inactive.
Consider `C[N+](C)(C)CC#CCOC(=O)Nc1cccc(Cl)c1`, for which, in experiment [17], the activity change, negative = inhibition was -0.494% (inactive). For the same compound, the max response in experiment [17] (setting [18]) was -7.08%; in [17] (setting [19]) it was -8.94%. Further, the Potency result in [1], in [2], in experiment [8], in experiment [11], in experiment [14] and in [15] was “inactive” throughout. Also, the values for the Potency in experiment [6], in [7] and in experiment [9] were 12.6 µM (active), 11.2 µM (active) and 12.6 µM (active), respectively. The outcome in [16] and in experiment [13] was inactive.
As to `CC(Cc1ccc(OCC(=O)O)cc1)NCC(O)c1cccc(Cl)c1` (stereo not given), the Potency entry in experiment [1], in experiment [2], in [3], in experiment [5], in [6] and in [7] was “inactive” each time. Also, the Potency entry in experiment [8], in experiment [9], in experiment [10], in [11], in [14] and in experiment [15] was “inactive” throughout. The result in experiment [16] and in experiment [13] was inactive.
Consider `COc1ccc2c(c1)[C@@]13CCCC[C@H]1[C@@H](C2)NCC3`, for which the Potency entry in experiment [1], in [2], in [3], in experiment [11], in experiment [12] and in experiment [14] was “inactive” each time. Also, in experiment [15], the Potency result is “inactive”. Also, the Potency in experiment [4] is 3.55 µM (active); in experiment [5], 7.08 µM (active); in experiment [9] it was 1.12 µM (active); in experiment [10], 11.2 µM (active). In addition, the outcome in experiment [13] was inactive.
As for `COc1cc(CC(C)N)c(OC)cc1I` (stereo not given), the Potency entry in [1], in experiment [2], in experiment [6], in [7], in experiment [10] and in experiment [11] was “inactive” throughout. Moreover, the Potency entry in experiment [12], in experiment [14] and in experiment [15] was “inactive” in each case. Also, the Potency in [4] is 10 µM (active); in experiment [5], 6.31 µM (active); in experiment [9], 4.47 µM (active). Also, in experiment [13], the compound was classed as inactive.

(Values after PubChem BioAssay (NCATS).)
